# KCNQ2 enhance – enhances the rat KCNQ2 potassium channel | O88943 | B-score at 10 µM | AID 2239 | CHO-K1 KCNQ2, FluxOR thallium flux fluorescence; hits give high values | 310,000 compounds, 0.54% hits;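 active = fluorescence ratio B-score at least 3 SD of library B-scores, with initial fluorescence B-score within 3 of them, cut at about 5.3 in these data; same plate scores as AID 2156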;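 also: B-score of peak minus minimum over baseline fluorescence ratio after K+ and Tl+ stimulus; positive B-score means potentiation of KCNQ2 with more thallium influx and brighter signal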
# KCNQ2 inh – blocks the rat KCNQ2 potassium channel. O88943. CHO-K1 KCNQ2, FluxOR thallium flux, 20 min; hits give low values. B-score at 10 µM. 310,000 compounds, 1.1% hits. AID 2156;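 active = fluorescence ratio B-score at most minus 3 library SDs, with starting brightness B-score within 2 library SDs, cut at about -5.5 in these data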
# KCNQ2 block conf – rat KCNQ2 channel inhibition, confirmatory screen. activity change, negative = inhibition, % at 10 µM. KCNQ2-expressing cells, thallium flux; hits give low values. AID 493025. 1,000 compounds, 57% hits. shares compounds with KCNQ2 inh;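 also: 0% = vehicle wells and values are ratio percent relative to vehicle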
# KCNQ1 spec – human KCNQ1 activity in KCNQ2 inhibitor specificity screen; shares compounds with KCNQ2 inh; KCNQ1-expressing cells, FluxOR thallium flux fluorescence; hits give low values; activity change, negative = inhibition, % at 10 µM; 1,000 compounds, 15% hits;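 active = activity change at least 3 SD of negative controls below their mean in both duplicate wells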;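 also: CHO cells stably transfected with KCNQ1 and depolarized by potassium stimulus; peak minus minimum fluorescence over baseline after thallium addition; 0% = vehicle negative control and -100% = blank without thallium stimulus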
# CHO parental ctr – activity in parental CHO cells lacking KCNQ2; thallium flux counter-screen; hits give low values; AID 493029; shares compounds with KCNQ2 inh; activity change, % at 10 µM; 1,000 compounds, 14% hits;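 also: 0% = vehicle negative controls with stimulus buffer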
# KCNQ2 patch conf – confirmation of rat KCNQ2 potassium channel inhibitors. calls only at 10 µM. shares compounds with KCNQ2 inh. KCNQ2-expressing cells, automated patch clamp current. 550 compounds, 49% hits. AID 588531
# Starred values were filed as active, the others as inactive; i = inactive; . = no result given; + = active, no number. A selection: hits, their analogues and other compounds. The true share with any hit is near 1.6%. Unless noted, no rule for the calls is given here.
SMILES,KCNQ2 enhance,KCNQ2 inh,KCNQ2 block conf,KCNQ1 spec,CHO parental ctr,others
CC(C)C1N(C(N)=S)N=CC1(C)C (configuration not stated),0.79,i,.,.,.,
O=S(=O)([N-]c1nc2ccccc2nc1-[n+]1ccccc1)c1ccc(F)cc1,0.53,i,.,.,.,
O=C(/C=C/c1cccc(OCc2ccccc2)c1)c1cccnc1,-6.8,-6.8*,-29%*,i,i,KCNQ2 patch conf=i
COc1ccc(CCNC(=O)c2ccc3ccccc3n2)cc1,.,i,.,.,.,
COc1cccc(C(=O)COC(=O)c2n[nH]c(=O)c3ccccc23)c1,.,i,.,.,.,
O=C(CSC1=NS(=O)(=O)c2cc(Cl)ccc2N1)Nc1ccccc1C(F)(F)F,2.5,i,.,.,.,
Cc1cccc(NC(=O)c2ccccc2OCC(=O)c2ccccc2)c1,-8.2,-8.2*,i,i,i,
CCN1C(=O)[C@@H]2Cc3c([nH]c4ccccc34)C(c3cc(OC)c(OC)c(OC)c3)N2C1=S (some centres not stated),.,i,.,.,.,
CCOc1ccc(NC(=O)CS(=O)CC(=O)N(CC(=O)NC(C)(C)C)C2CCCC2)cc1 (configuration not stated),.,i,.,.,.,
COc1ccc(CCN(C)C(=O)CNC(=O)c2ccc3c(c2)OCO3)cc1OC,.,i,.,.,.,
O=C(Cc1sc(Nc2ccccc2)nc1-c1ccccc1)NCc1ccccn1,.,i,.,.,.,
CN(c1ccccc1C(=O)Nc1cccc(Br)c1)S(=O)(=O)c1ccccc1,-6.7,-6.7*,i,i,i,
Cc1ccc(C(C(=O)NC2CCCCC2)N(CC2CCCO2)C(=O)CNC(=O)c2cccs2)cc1 (configuration not stated),.,i,.,.,.,
Cc1ccc(/C=C2/Sc3ccc(C(=O)NCCN4CCOCC4)cc3NC2=O)cc1,.,i,.,.,.,
COc1ccc(S(=O)(=O)Nc2ccccc2OC)cc1C,1.6,i,.,.,.,
Cc1cc(C(C)(C)C)ccc1OCCN(C)C,.,i,.,.,.,
CCN(CC(=O)Nc1c(F)cccc1F)C(=O)c1cccnc1Sc1ccccc1,0.02,i,.,.,.,
Cc1cccc(C)c1OCc1cc(C(=O)N2CCC(c3ccccc3)CC2)no1,-9.2,-9.2*,-24%*,i,i,KCNQ2 patch conf=+
Cc1ccccc1NC(=O)/C(=C/c1ccco1)c1ccccc1,.,i,.,.,.,
CCOc1ccccc1C(=O)NC(C)c1ccc2c(c1)OCO2 (configuration not stated),2.7,i,.,.,.,
Cc1cc(C)c(OCCNCc2ccccc2)c(C)c1,.,i,.,.,.,
COc1ccc(C(c2c(O)ccc3ccccc23)N2CCOCC2)c(OC)c1 (configuration not stated),-10,-10*,-32%*,i,i,KCNQ2 patch conf=i
COc1ccc(CCNc2ncnc3[nH]ncc23)cc1OC,.,i,.,.,.,
COc1ccc(C(=O)Oc2ccc(C(=S)N3CCOCC3)cc2)cc1,1.1,i,.,.,.,
Cc1c(CCOC(=O)CC23CC4CC(CC(C4)C2)C3)sc[n+]1CC(=O)c1ccc(Br)cc1,-10,-10*,-28%*,i,i,KCNQ2 patch conf=+
SMILES,KCNQ2 enhance,KCNQ2 inh,KCNQ2 block conf,KCNQ1 spec,CHO parental ctr,others
CC(=O)Nc1cccc(OCC(=O)Nc2ccccc2)c1,1.1,i,.,.,.,
CC(C)(CO)NCc1ccccc1OCC(=O)Nc1ccccc1,.,i,.,.,.,
Cc1ccc(C(=O)NCC(c2ccco2)N2CCc3ccccc3C2)cc1 (configuration not stated),-6.7,-6.7*,i,i,i,
Cn1cccc1/C=C1\CC(C(C)(C)C)C/C(=C\c2cccn2C)C1=O (configuration not stated),-11,-11*,-72%*,-74%*,-68%*,KCNQ2 patch conf=i
COc1cc2cc(C(c3nnnn3C3CCCC3)N(C)C3CCCCC3)c(=O)[nH]c2cc1OC (configuration not stated),-9,-9*,-36%*,i,i,KCNQ2 patch conf=+
COC(=O)c1ccc(C)c(-n2c(C)cc(C=O)c2C)c1,.,i,.,.,.,
CCOC(=O)C1(P(=O)(c2ccc(Cl)cc2)c2ccc(Cl)cc2)CCC1,-7.2,-7.2*,-29%*,i,i,KCNQ2 patch conf=+
COc1cccc(CN2CC(C(=O)NCCN3CCOCC3)CCC2=O)c1 (configuration not stated),.,i,.,.,.,
CCN(Cc1ccc(OC)c(COC)c1)CC1CCCN(CCc2cccc(OC)c2)C1 (configuration not stated),0.77,i,.,.,.,
CCn1c(=O)c(C(=O)NCc2ccccc2Cl)c(O)c2ccccc21,-8.4,-8.4*,-36%*,-37%*,-23%*,KCNQ2 patch conf=i
O=C(NCC(c1ccco1)N1CCc2ccccc2C1)c1ccc(Br)cc1 (configuration not stated),-9.7,-9.7*,-37%*,i,i,KCNQ2 patch conf=+
CN(C)c1ccc(CNCCC(Cc2ccccc2)c2ccco2)cc1 (configuration not stated),.,i,.,.,.,
Cc1ccc(NC(=O)N2CCCC2C(=O)Nc2c(C)cc(C)cc2C)cc1 (configuration not stated),1.9,i,.,.,.,

# Bioassay records from PubChem.
